Among all 39,000 compounds or so, about 3,300 (8.5%) were called active. The entries come from a sample that favours actives as a whole.

The test system of this test is HepG2. The experiment in a line: cytotoxicity call (relative viability < 0.9). The settings on record: 10 µM.
As to `C[N+]1(C)C2CC(OC(=O)C(CO)c3ccccc3)CC1C1OC12.[Br-]` (stereo not given), the cytotoxicity call was “inactive”. Turning to `C[C@@H]1NC[C@@H]2CCCN2C1=O`, the cytotoxicity call is “inactive”.

As to `O=C1NC(=O)C(C2(O)C(=O)c3ccccc3C2=O)C(=O)N1`, the cytotoxicity call was “inactive”. Regarding `C[C@H](CO)N1C[C@H](C)[C@H](CN(C)C(=O)Oc2cccc3ccccc23)OCc2cn(nn2)CCCC1=O`, the cytotoxicity call is “inactive”. `CCn1cc(C(=O)[O-])c(=O)c2cc3c(cc21)OCO3.[K+]`: the cytotoxicity call was “inactive”. For `CN(C)C(=S)SSC(=S)N(C)C`, the cytotoxicity call is “active”.

On to `C[C@@H]1CN([C@H](C)CO)C(=O)CCCn2nncc2CO[C@H]1CN(C)C(=O)Oc1cccc2ccccc12`, for which the cytotoxicity call is “inactive”. On to `O=C(c1ccco1)N1C[C@H]2CN[C@@H](C2)C1`, for which the cytotoxicity call was “inactive”. For `C[N+]1(C)C2CCC1CC(OC(=O)C(CO)c1ccccc1)C2.O=[N+]([O-])[O-]` (stereo not given), the cytotoxicity call is “inactive”. On to `COc1ccc(C[C@@H](N)c2ccc(C)cn2)cc1OC`, for which the cytotoxicity call is “inactive”. Regarding `NCCc1[nH]nc2c1CCCC2`, the cytotoxicity call was “inactive”.

Take `CN1CCC2(C)c3cc(O)ccc3N(C)C12.O=C(O)C=CC(=O)O` (stereo not given): the cytotoxicity call was “active”. For `OCC(O)C1OC2OC(C(Cl)(Cl)Cl)OC2C1O` (stereo not given), the cytotoxicity call was “inactive”.

Take `COc1ccc([C@@H](CN)C(C)C)cc1OC`: the cytotoxicity call is “inactive”. Consider `CC(N)C(O)c1ccc(O)c(O)c1` (stereo not given), for which the cytotoxicity call is “inactive”. Consider `c1cnc(N2CCOC[C@@]3(CCCNC3)C2)cn1`, for which the cytotoxicity call was “inactive”. For `CC(=O)O[C@H]1C[C@@H](OC(C)=O)C(C)(C)[C@@H]2C[C@@H](OC(C)=O)[C@]3(C)[C@H](CC[C@@]4(C)[C@H](c5ccoc5)C[C@H]5O[C@@]534)[C@@]12C`, the cytotoxicity call was “inactive”.

Regarding `[N-]=[N+]=NCc1ccccc1C[C@]1(C(=O)NCc2ccccc2)N=C(c2ccc(OCCCO)cc2)O[C@H]1c1ccccc1N=[N+]=[N-]`, the cytotoxicity call was “active”. As for `CCCCCC1C(=O)OC(C)C(NC(=O)c2cccc(NC=O)c2O)C(=O)OC(C)C1OC(=O)CC(C)C` (stereo not given) [ANTIMYCIN A (A1 shown) ], the cytotoxicity call is “active”. The result for `CCC1(O)C(=O)OCc2c1cc1n(c2=O)Cc2cc3ccccc3nc2-1` (stereo not given) reads “active”; that for `Cc1csc(CCN)n1`, “inactive”. Turning to `NCCc1ccc(O)cc1` [listing 2 of 2 here], the cytotoxicity call is “inactive”. As for `O=C(O)C(Cl)Cl`, the cytotoxicity call is “inactive”.

For `COc1cccc(C2(O)CCCCC2CN(C)C)c1.Cl` (stereo not given), the cytotoxicity call was “inactive”. On to `NC1=NC(=O)N2C[C@@H]12`, for which the cytotoxicity call was “inactive”. Take `CN(C)C1=NC(=O)C2(CCNCC2)N1`: the cytotoxicity call was “inactive”. For the compound `Cn1cc(NC(=O)c2cc(NC(=O)CNC(=N)N)cn2C)cc1C(=O)NCCC(=N)N`, the cytotoxicity call was “inactive”. As for `NCCc1c[nH]c2ccc(OCC(=O)O)cc12`, the entry is “inactive”; as for `CN1C(=O)NC(=O)/C(=C\C=C\c2ccco2)C1=O`, “inactive”; as for `CNCC(=O)c1ccc(O)c(O)c1.Cl`, “inactive”. `CC1(C)OCC2(CNC2)CO1`: the cytotoxicity call is “inactive”. As for `O=[N+]([O-])c1cc([As](=O)(O)O)ccc1O`, the cytotoxicity call was “inactive”.

Take `C[C@H](CO)N1C[C@H](C)[C@H](CN(C)C(=O)Oc2ccc3ccccc3c2)OCc2cn(nn2)CCCC1=O`: the cytotoxicity call is “inactive”. As for `CNCC(=O)c1ccc(O)cc1`, the entry is “inactive”; as for `CCC1(O)CC(O)c2c(cc3c(c2O)C(=O)c2c(O)ccc(O)c2C3=O)C1C(=O)OC` (stereo not given), “inactive”. As for `COC1=CC2C3Cc4ccc(OC)c(O)c4C2(CCN3C)CC1=O` (stereo not given), the entry is “inactive”; as for `c1cc2c(c(N3CCNCC3)c1)OCCO2`, “inactive”.

As to `[N-]=[N+]=CC(=O)OCC(N)C(=O)O` (stereo not given), the cytotoxicity call was “active”. Turning to `C[C@@H]1[C@H](O)[C@@H](C)/C=C\C=C/CC\C=C/C=C\C=C/C=C\[C@@H](O[C@@H]2O[C@H](C)[C@@H](O)[C@H](N)[C@@H]2O)C[C@@H]2O[C@](O)(C[C@@H](O)[C@H](O)CC[C@@H](O)C[C@@H](O)C[C@@H](O)CC(=O)O[C@H]1C)C[C@H](O)[C@H]2C(=O)O`, the cytotoxicity call is “inactive”.

Regarding `C[C@@H]1CN([C@@H](C)CO)C(=O)CCCn2nncc2CO[C@@H]1CN(C)C(=O)Oc1cccc2ccccc12`, the cytotoxicity call was “inactive”. On to `CN1[C@@H]2CC[C@H]1C[C@H](O)C2`, for which the cytotoxicity call is “inactive”. For the compound `CS(=O)(=O)N1CCO[C@]2(COCCN(Cc3ccncc3)C2)C1`, the cytotoxicity call was “inactive”. As for `CC(=O)O[C@H]1C[C@@H]2CC[C@@H]3[C@H](CC[C@@]4(C)[C@H]3C[C@H]([N+]3(C)CCCCC3)[C@@H]4OC(C)=O)[C@@]2(C)C[C@@H]1[N+]1(C)CCCCC1`, the cytotoxicity call is “inactive”. As for `Cc1ccc(C[C@H]2CCCN2)cc1C`, the entry is “inactive”.

As to `C[N+](C)(C)CCCCCCCCCC[N+](C)(C)C.[Br-].[Br-]`, the cytotoxicity call is “inactive”. As to `COc1ccc(OC)c(C(O)C(C)N)c1.Cl` (stereo not given), the cytotoxicity call was “active”. Take `C[C@]12CC[C@](C)(O1)[C@H](C(=O)O)[C@@H]2C(=O)O`: the cytotoxicity call is “inactive”. As for `Nc1ccc(N2CCNCC2)cc1`, the entry is “inactive”; as for `c1csc(N2CCNCC2)n1`, “inactive”; as for `NCCc1ccc(O)cc1` [listing 1 of 2 here], “inactive”. `CNC(=O)Oc1ccc2c(c1)[C@]1(C)CCN(C)[C@@H]1N2C.CNC(=O)Oc1ccc2c(c1)[C@]1(C)CCN(C)[C@@H]1N2C.O=S(=O)(O)O`: the cytotoxicity call is “inactive”.

For `COc1cc2c(cc1C=O)OCO2`, the cytotoxicity call is “inactive”. The result for `CC(C)(O)/C=C/C(=O)[C@](C)(O)[C@H]1[C@H](O)C[C@@]2(C)[C@H]3CC=C4[C@@H](CC(=O)C(=O)C4(C)C)[C@]3(C)C(=O)C[C@]12C` reads “active”; that for `CCCCOC(=O)c1ccccc1C(=O)OCCCC`, “active”; that for `Cc1cc(O[C@@H]2O[C@H](CO)[C@@H](O)[C@H](O)[C@H]2O)c2c3c(c(=O)oc2c1)CCC3`, “inactive”.

These data come from the antibiotic and cytotoxicity screens of Wong et al. (2023).
